# Experimental data from PubChem BioAssay AID463173 (ICCB-Longwood Screening Facility, Harvard Medical School, 2010).
# The whole screen tested about 52,000 compounds, of which about 4,300 (8.3%) were called active. Many of the other results were omitted from the sample, so actives are more common in it than they were. A number with no mark means an inactive call. No stated cut-off is given here; in the data, active means survival mostly below about 52% (no sharp cut-off); inactive means mostly above about 56%.
# Test system: DeltatarO mutant
# Assay: growth inhibition of S. aureus wild type versus tarO mutant, primary screen, teichoic acid synthesis inhibitors, RN4220, OD600 (AID 463173)
# Conditions: OD600, 18 h, hits give low values, screened at 18.75 µg/mL (by protocol)
row,Structure (SMILES),survival
1,Cc1cccc(CC(=O)NCCc2sc3nc(-c4ccc(F)cc4)nn3c2C)c1,91%
2,Cc1oc(-c2ccccc2F)nc1CS(=O)(=O)CC(=O)N1CCN(c2ccc(Cl)cc2)CC1,43% (active)
3,CCOc1ccc(CC(=O)Nc2cccc(-c3nc4cccnc4s3)c2C)cc1,90%
4,Cc1ccc(-c2nc(C)c(CCNC(=O)c3ccccc3Br)s2)cc1,72%
5,COc1ccc(-c2cc(C(F)(F)F)n3nc(C(=O)Nc4cccc(C(F)(F)F)c4)c(Br)c3n2)cc1,73%
6,Cc1ccccc1NC(=O)c1oc2c(c1C)-c1nn(Cc3cccc(Cl)c3)cc1CC2,35% (active)
7,O=c1c2cccnc2n(Cc2cccc(F)c2)c(=O)n1Cc1ccccc1Cl,91%
8,COc1c(Cl)cc(C(=O)Nc2cc(-c3nc4ccccc4[nH]3)ccc2C)cc1Cl,49%
9,CCN(CCCNC(=O)Cn1ncc2c([nH]c3ccc(C)cc32)c1=O)c1ccccc1,115%
10,CC(=O)N(C)c1nc(-c2ccccc2)cs1,80%
11,CCC(C)S(=O)(=O)c1oc(-c2ccc(F)cc2)nc1S(=O)(=O)c1ccc(F)cc1 (stereo not given),41% (active)
12,CCOCCCNC(=O)c1cc2c(=O)n(C)c3ccccc3c2n1C,86%
13,O=C(CNC(=O)c1ccccc1)OCc1cc(=O)n2nc(C3CCCCC3)sc2n1,90%
14,Cc1ccc(S(=O)(=O)N=C2SCCCS2)cc1,91%
15,O=C(Nc1ccc(F)cc1F)C1CCN(C(=O)c2cnn(-c3ccccc3)c2-n2cccc2)CC1,106%
16,CCCCOc1ccc(C(=O)N2CC(=O)Nc3ccc(Br)cc3C2c2ccc(F)cc2)cc1 (stereo not given),39% (active)
17,Cc1nc2c3ccccc3nc(NNC(=O)CCC(=O)N3CCN(c4ccccc4F)CC3)n2n1,79%
18,Cc1ccccc1NC(=O)c1sc2nc3n(c(=O)c2c1C)N=C(c1ccccc1)CS3,88%
19,CCOC(=O)c1cc2oc(C)cc2n1CC(=O)NC1CC1,86%
20,O=C(CO)N/N=C\c1c(F)cccc1Cl,51%
21,CCc1nn(CC(=O)NCCc2ccc(Cl)cc2)c(=O)c2cc3c(OC)cccc3n12,75%
22,O=C(c1cc(-c2cccc(Cl)c2)on1)N1CCCCC1,46% (active)
23,CCN(C(=O)c1cc2c(Cl)nc3ccccc3c2s1)c1cccc(Cl)c1,60%
24,CCc1ccc(OCC2c3cc(OC)c(OC)cc3CCN2C(=O)COc2ccccc2)cc1 (stereo not given),91%

row,Structure (SMILES),survival
1,Cc1cc(C)cc(OCCCn2c(CCNC(=O)C3CCCCC3)nc3ccccc32)c1,35%
2,CC(=O)c1ccc(NC(=O)C2CCC(CNS(=O)(=O)c3ccc(Br)s3)CC2)cc1 (stereo not given),69%
3,Cc1nc(C)c(CCNS(=O)(=O)c2ccc(F)cc2)s1,119%
4,O=C(c1ccccc1)N1CCN(Cc2ccccc2)CC1,72%
5,Cc1oc(-c2ccc(C(=O)NCc3ccccc3)cc2)nc1CS(=O)(=O)c1ccccc1,88%
6,O=C(c1cc(S(=O)(=O)N2CCCC2)c[nH]1)N1CCN(c2cccc(Cl)c2)CC1,98%
7,CCOc1cc(CNC(=O)Cn2c(=O)c3cccn3c3ccc(F)cc32)cc(OCC)c1OCC,50%
8,CCOC(=O)c1ccn(-c2nc(-c3cccc(OC)c3)cc(C(F)(F)F)n2)n1,18% (active)
9,CCOc1ccc(OCC)c(NS(=O)(=O)c2c(C(=O)N3CCCCCC3)c(C)n(C)c2C)c1,76%
10,Cc1cc(C)c2c(=O)cc(C(=O)Nc3nc4ccc(F)cc4s3)oc2c1,61%
11,CCOc1ccc(Cn2c(=O)sc3ccccc32)cc1,85%
12,CCCOc1ccc(Oc2nc(NCC(C)C)nc(N3CCOCC3)n2)nn1,74%
13,CCOC(=O)c1c(NC(=O)c2ccc(C)cc2)sc2c1CCCCC2,-2% (active)
14,COCCCN(Cc1ccco1)C(=O)c1cc2c(s1)-c1ccccc1OC2,-3% (active)
15,COCc1cc(C)nc2c1C(=O)NC(c1ccc(NC(C)=O)cc1)N2Cc1ccccc1 (stereo not given),74%
16,O=C(Cn1c(=O)nc(-c2ccccc2)c2ccccc21)Nc1ccc(Cl)c(C(F)(F)F)c1,90%
17,Cc1cccc(-c2nc3c4ccccc4n(CC(=O)Nc4cccc(F)c4)c(=O)n3n2)c1,95%
18,CC(C)(C)c1ccc(C(=O)N2CCCC(c3nc4c(nnn4Cc4cccc(F)c4)c(=O)[nH]3)C2)cc1 (stereo not given),7% (active)
19,Cc1cccc(NC(=O)c2sc3nc(N4CCOCC4)c4c(c3c2N)CC(C)(C)OC4)c1,91%
20,Cc1c(CC(=O)NCCc2ccccc2F)c(=O)oc2cc(O)c(Cl)cc12,59%
21,COc1ccccc1OCCCn1c(C2CC(=O)N(c3ccc(F)cc3)C2)nc2ccccc21 (stereo not given),76%
22,Cc1ccc(NC(=O)c2c(C)nc3sc(C(=O)Nc4ccc(F)cc4)c(N)c3c2-c2ccc(C)o2)c(C)c1,60%
23,CCOc1ccc(CNC(=O)Cn2c(=O)c3cccn3c3ccccc32)cc1,60%
24,CCc1ccc(NC(=O)NCCc2c(C)nn(C)c2C)cc1,72%

row,Structure (SMILES),survival
1,O=C(NCc1ccccc1)c1ccccc1C(=O)c1ncc[nH]1,91%
2,CCCCc1ccc(NC(=O)c2ccc3c(c2)CCN3S(=O)(=O)c2ccccc2)cc1,53%
3,Cc1cccc(NC(=O)CSc2nc3ccccc3nc2N2CCOCC2)c1C,51%
4,O=C(O)c1ccc(N2CCOCC2)cc1,80%
5,CCOC(=O)C1CCN(C(c2cc3ccc(OC)cc3n3nnnc23)c2nnnn2C2CCCC2)CC1 (stereo not given),101%
6,CC(C)(C)NC(=O)CN1CCC(n2nnc3cc(F)ccc32)CC1,93%
7,Cc1ccc(S(=O)(=O)c2nc(-c3ccc(F)cc3)oc2SCC(=O)c2ccccc2)cc1,47% (active)
8,CCOC(=O)c1ccccc1NC(=O)CSc1nnc(CC)n2c1cc1occc12,63%
9,CCOC(=O)c1c(-c2ccccc2)oc2ccc(N(C(C)=O)S(=O)(=O)c3ccc(C)cc3)cc12,62%
10,N#Cc1ccccc1CSc1nnc(-c2ccc(Br)cc2)o1,92%
11,CCCNC(=O)c1ccc2c(c1)nc1n2CCCCC1,94%
12,CC1=C(C(=O)Nc2ccc(Cl)cc2)C(c2cccs2)n2nc(SCc3cccc(Cl)c3)nc2N1 (stereo not given),89%
13,COc1cc(C2c3c(-c4cc(C)ccc4O)n[nH]c3C(=O)N2Cc2cccnc2)cc(OC)c1OC (stereo not given),83%
14,COC(=O)c1c(SCC(=O)Nc2cc(C)cc(C)c2)[nH]c2ccccc2c1=O,39% (active)
15,COc1ccc(NC(=O)Cn2ncc3c(C)n(Cc4cccc(Cl)c4)c(C)c3c2=O)cc1,92%
16,Nc1ncc(S(=O)(=O)Nc2ccc(OC(F)(F)F)cc2)cn1,79%
17,CC1CCN(C(=O)Cn2c(=O)oc3cc(S(=O)(=O)N4CCCCC4)ccc32)CC1,86%
18,COC(=O)C(C)Sc1ncnc2c1c(-c1ccccc1)cn2-c1ccc(F)cc1 (stereo not given),76%
19,Cc1cc(C)c(S(=O)(=O)NCc2csc(-c3ccccc3)n2)c(C)c1,34% (active)
20,Cc1ccc(NC(=O)CSc2cn(CC(=O)N3CCCC3)c3ccccc23)cc1Cl,84%
21,O=C(O)Cn1nnnc1SCC(=O)Nc1ccc(F)cc1F,75%
22,CCC(C)(C)NC(=O)C(NS(=O)(=O)c1cccs1)c1ccccc1 (stereo not given),84%
23,CC1(NS(C)(=O)=O)CC=CC1,115%
24,COCCCNC(=O)c1ccc(Cn2c(=O)c3cccn3c3cccnc32)cc1,70%

row,Structure (SMILES),survival
1,CCOC(=O)Cn1c(=O)sc2ccccc21,94%
2,COc1ccc(C(=O)n2nc(N)c3cc4ccc(C)cc4nc32)cc1OC,94%
3,COc1ccc(C(=O)NCC(c2ccco2)S(=O)(=O)c2cccs2)cc1 (stereo not given),100%
4,Cc1ccc(C)c(N2CCN(C(c3ccc(F)cc3)c3nnc(-c4ccccc4)o3)CC2)c1 (stereo not given),16% (active)
5,O=C(CCn1cnc2onc(-c3ccc(F)cc3)c2c1=O)Nc1cccc(C(F)(F)F)c1,96%
6,CCOc1ccc(Sc2cc(C(=O)NCCc3ccccc3)c3ccccc3n2)cc1,73%
7,CCc1nnc(SCc2ccc(F)cc2Cl)c2cc3sccc3n12,80%
8,CCC(=O)Nc1nnc(S(=O)(=O)N(C)Cc2ccccc2)s1,87%
9,CCN(CC)S(=O)(=O)c1ccc2c(c1)c(=O)c(C(=O)NCCc1ccccc1)cn2C,85%
10,CCc1nnc(SC(CC)C(=O)Nc2ccc(OC)c(Cl)c2)c2cc3occc3n12 (stereo not given),72%
11,CCc1ccc(NC(=O)CC2C(=O)OCCN2CC)cc1 (stereo not given),5% (active)
12,Cc1ccccc1Cn1c(=O)n(CCc2ccccc2)c(=O)c2c(C)c(C)sc21,-6% (active)
13,CCOC(=O)Cn1c(=O)c2c(nc3n2CCN3c2ccc(CC)cc2)n(C)c1=O,79%
14,Cc1oc(-c2cccc(Cl)c2)nc1CN1CCC(C(=O)NCCc2ccc(Cl)cc2)CC1,87%
15,CCOC(=O)c1ccc2c(c1)N(Cc1cc(C)ccc1C)C(=O)c1ccccc1S2(=O)=O,85%
16,CCc1ccccc1NC(=O)Cn1c(=O)nc(-c2ccccc2)c2ccccc21,90%
17,O=C(CSc1ccccc1)NCc1ccc2c(c1)CCN2C(=O)c1ccc(F)cc1,88%
18,COc1ccccc1NC(=O)c1oc2ccccc2c1NC(=O)C1CCCCC1,43% (active)
19,CCCC(O)c1nc2ccccc2n1CCCCOc1ccc(OC)cc1 (stereo not given),52%
20,CCOC(=O)c1c(NC(=O)COc2cccc(C)c2C)sc2c1CCC(CC)C2 (stereo not given),59%
21,O=C(Nc1nnc(S(=O)(=O)N2CCCC2)s1)c1ccccc1F,28% (active)
22,N#Cc1cn(-c2ccccc2)nc1-c1cccnc1,73%
23,CCOc1ccc(NC(=O)c2c(C)oc3nc(C)nc(N4CCOCC4)c23)cc1,93%
